Inhibition score data for 15 compounds are collected here from PubChem BioAssay AID489042 (NMMLSC, 2010).

Calls of active or inactive are those of the source. Cut-off read from the data, not from the text of the source: active = inhibition score above about 11; inactive = the rest.

This test is described as follows: S. cerevisiae short- and long-term growth effects – BY4741, OD595, 24 h, dose response (AID 489042). To be noted: flow cytometer event count, 7 d (AID 449753), hits give high values. A general note: A flow cytometer gives signals particle by particle.
Turning to `C[C@]12CCC3C(CC[C@H]4C[C@@H](O)CC[C@]34C)C1CC[C@@H]2OC(=O)[C@H](N)CCCCN` (stereo not given in full), the inhibition score is 0 (inactive).
With `C[C@]12CCC3C(CC[C@H]4C[C@H](O)CC[C@]34C)C1C[C@@H](CCCCl)[C@@H]2O` (stereo not given in full), the inhibition score is 0 (inactive).
Under `Cn1c(O)c(C(=Nc2ccc(F)cc2)c2ccccc2Cl)c(=O)n(C)c1=O` stands 0 (inactive); under `O=c1[nH]c(O)c(C=Nc2ccc(F)c(Cl)c2)c(=O)[nH]1`, 0 (inactive).
For the compound `Cn1c(=O)[nH]c2nncnc2c1=O`, the inhibition score is 0 (inactive).
Next, `C[n+]1c2ccccc2nc2ccc(NCCO)cc21`: 0 (inactive); `C=C1C(O)[C@@H]2O[C@]3(CC[C@H](/C=C/C(C)[C@@H]4CC(C)=CC5(O[C@H](C[C@@](C)(O)C(=O)O)CCC5O)O4)O3)CC[C@H]2O[C@@H]1C(O)CC(C)[C@H]1OC2(CCCCO2)CCC1C` (stereo not given in full): 11 (active); `CNc1ccc2nc3ccccc3[n+](C)c2c1`: 0 (inactive).
Turning to `C[C@]12CCC3C(CC[C@H]4C[C@H](O)CC[C@]34C)C1CCC2=O` (stereo not given in full), the inhibition score was 0 (inactive).
Under `Oc1cccc2nc3ccccc3nc12` stands 0 (inactive); under `C[C@]12CCC3C(CC[C@H]4C[C@@H](O)CC[C@]34C)[C@H]1CC[C@H]2O` (stereo not given in full), 0 (inactive); under `Nc1cc2nc3ccccc3nc2cc1N`, 0 (inactive).
Regarding `CC(=O)O[C@H]1CCC2C3CC[C@H]4[C@@H](O)[C@H](O)CC[C@]4(C)C3CC[C@@]21C` (stereo not given in full), the inhibition score is 0 (inactive).
Next, `C#C[C@]1(O)[C@H](O)CC2C3CC[C@H]4C[C@@H](O)CC[C@]4(C)C3CC[C@@]21C` (stereo not given in full): 0 (inactive); `OCC[n+]1c2ccccc2nc2ccc(N3CCOCC3)cc21`: 0 (inactive).
